Numbering of substitutions follows the chain as printed.

Common to all, as to experiment: PBM; 200 nM protein, PBS
What all share (details): dsDNA, one strand shown

Assay [1] concerns the target T1, PAX4 (Homo sapiens, UniProt O43316 9-242, R200K).
T1 sequence: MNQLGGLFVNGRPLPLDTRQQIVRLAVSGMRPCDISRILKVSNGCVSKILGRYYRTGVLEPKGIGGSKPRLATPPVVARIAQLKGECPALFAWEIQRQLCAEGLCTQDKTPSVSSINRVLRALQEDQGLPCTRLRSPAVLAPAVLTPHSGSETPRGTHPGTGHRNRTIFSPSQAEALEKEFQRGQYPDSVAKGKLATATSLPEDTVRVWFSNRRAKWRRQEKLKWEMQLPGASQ

For assay [2], the target named is T2, PAX4 (Homo sapiens, UniProt O43316 9-242).
T2 sequence: T1 sequence with K192R

For assay [3], the target named is T3, PAX4 (Homo sapiens, UniProt O43316 9-242, R200Q).
T3 sequence: T1 sequence with K192Q

Assay [4] concerns the target T4, PAX4 (Homo sapiens, UniProt O43316 9-242, F177V).
T4 sequence: T1 sequence with F169V, K192R

Assay [5] concerns the target T5, PAX4 (Homo sapiens, UniProt O43316 9-242, F177Y).
T5 sequence: T1 sequence with F169Y, K192R

In assay [6] the target is T6, PAX4 (Homo sapiens, UniProt O43316 9-242, R227W).
T6 sequence: T1 sequence with K192R, R219W

In assay [7] the target is CRX (Homo sapiens, UniProt O43186 26-111, R41L).
CRX, sequence (O43186 26-111 R41L): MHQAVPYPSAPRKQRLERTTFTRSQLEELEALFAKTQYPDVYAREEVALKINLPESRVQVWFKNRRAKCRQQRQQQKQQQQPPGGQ
For assay [8], the target named is PRRX1 (Homo sapiens, UniProt P54821 80-166, F113S).
PRRX1 (Homo sapiens, UniProt P54821 80-166, F113S), sequence (P54821 80-166 F113S): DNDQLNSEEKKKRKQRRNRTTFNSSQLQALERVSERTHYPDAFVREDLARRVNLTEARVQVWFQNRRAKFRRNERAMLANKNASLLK
Assay [9] concerns the target HOXB6 (Homo sapiens, UniProt P17509 132-218, K202E).
The target in assay [10] is HOXA2 (Homo sapiens, UniProt O43364 129-215, R185T).
HOXA2 (Homo sapiens, UniProt O43364 129-215, R185T), sequence (O43364 129-215 R185T): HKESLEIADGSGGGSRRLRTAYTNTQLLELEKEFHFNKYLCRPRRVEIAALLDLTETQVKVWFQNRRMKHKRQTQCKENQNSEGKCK
The target of assay [11] is HOXA2 (Homo sapiens, UniProt O43364 129-215, R185K).
HOXA2 (Homo sapiens, UniProt O43364 129-215, R185K), sequence (O43364 129-215 R185K): as the sequence (O43364 129-215 R185T) above, with T57K counted along it
Assay [12] has as its target PROP1 (Homo sapiens, UniProt O75360 56-141).
Assay [13] concerns the target PROP1 (Homo sapiens, UniProt O75360 56-141, R99H).
For assay [14], the target named is PROP1 (Homo sapiens, UniProt O75360 56-141, F88S).
PROP1 (Homo sapiens, UniProt O75360 56-141, F88S), sequence (O75360 56-141 F88S): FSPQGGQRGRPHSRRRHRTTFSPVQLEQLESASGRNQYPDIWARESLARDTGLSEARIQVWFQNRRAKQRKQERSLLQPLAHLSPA
In assay [15] the target is HOXA2 (Homo sapiens, UniProt O43364 129-215, Y150S).
HOXA2 (Homo sapiens, UniProt O43364 129-215, Y150S), sequence (O43364 129-215 Y150S): as the sequence (O43364 129-215 R185T) above, with Y22S, T57R counted along it
In assay [16] the target is PRRX1 (Homo sapiens, UniProt P54821 80-166).
PRRX1 (Homo sapiens, UniProt P54821 80-166), sequence (P54821 80-166): as the sequence (P54821 80-166 F113S) above, with S34F counted along it
The target of assay [17] is HOXA2 (Homo sapiens, UniProt O43364 129-215).
HOXA2 (Homo sapiens, UniProt O43364 129-215), sequence (O43364 129-215): as the sequence (O43364 129-215 R185T) above, with T57R counted along it
For assay [18], the target named is HOXB6 (Homo sapiens, UniProt P17509 132-218).
HOXB6 (Homo sapiens, UniProt P17509 132-218), sequence (P17509 132-218): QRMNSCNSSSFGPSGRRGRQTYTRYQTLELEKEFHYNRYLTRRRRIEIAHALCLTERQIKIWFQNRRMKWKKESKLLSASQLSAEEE

PROP1 (Homo sapiens, UniProt O75360 56-141, R99H), sequence (O75360 56-141 R99H): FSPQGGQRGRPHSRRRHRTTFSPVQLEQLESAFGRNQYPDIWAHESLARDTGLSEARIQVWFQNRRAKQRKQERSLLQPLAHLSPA
HOXB6 (Homo sapiens, UniProt P17509 132-218, K202E), sequence (P17509 132-218 K202E): as the sequence (P17509 132-218) above, with K71E counted along it
PROP1 (Homo sapiens, UniProt O75360 56-141), sequence (O75360 56-141): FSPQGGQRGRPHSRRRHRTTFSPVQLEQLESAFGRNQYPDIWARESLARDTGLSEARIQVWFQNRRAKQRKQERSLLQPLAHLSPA

In the case of ATGAATTA, the binding signal was 11.7 upbm affinity estimate (log intensity, higher = more binding, comparable within an allelic series) in assay [1]; 12.2 upbm affinity estimate (log intensity, higher = more binding, comparable within an allelic series) in [2]; 11.8 upbm affinity estimate (log intensity, higher = more binding, comparable within an allelic series) in assay [3]; 10.7 upbm affinity estimate (log intensity, higher = more binding, comparable within an allelic series) in assay [4]; 11.2 upbm affinity estimate (log intensity, higher = more binding, comparable within an allelic series) in [5]; 11 upbm affinity estimate (log intensity, higher = more binding, comparable within an allelic series) in assay [6].
As to CCGGGCTC, the binding signal in [1] was 9.24 upbm affinity estimate (log intensity, higher = more binding, comparable within an allelic series); in assay [2], 9.31 upbm affinity estimate (log intensity, higher = more binding, comparable within an allelic series); in assay [3], 9.36 upbm affinity estimate (log intensity, higher = more binding, comparable within an allelic series); in [4] it was 9.17 upbm affinity estimate (log intensity, higher = more binding, comparable within an allelic series); in assay [5], 9.16 upbm affinity estimate (log intensity, higher = more binding, comparable within an allelic series); in [6], 9.23 upbm affinity estimate (log intensity, higher = more binding, comparable within an allelic series).
As for TGTATTAA, the binding signal is 11.7 upbm affinity estimate (log intensity, higher = more binding, comparable within an allelic series) in assay [1] and 10.9 upbm affinity estimate (log intensity, higher = more binding, comparable within an allelic series) in [7].
Turning to GGAAGCCC, the binding signal was 9.27 upbm affinity estimate (log intensity, higher = more binding, comparable within an allelic series) in assay [1]; 9.25 upbm affinity estimate (log intensity, higher = more binding, comparable within an allelic series) in [2]; 9.38 upbm affinity estimate (log intensity, higher = more binding, comparable within an allelic series) in assay [3]; 9.32 upbm affinity estimate (log intensity, higher = more binding, comparable within an allelic series) in assay [4]; 9.3 upbm affinity estimate (log intensity, higher = more binding, comparable within an allelic series) in [5]; 9.35 upbm affinity estimate (log intensity, higher = more binding, comparable within an allelic series) in [6].
In the case of CTCGCCTC, the binding signal is 9.23 upbm affinity estimate (log intensity, higher = more binding, comparable within an allelic series) in [1]; 9.21 upbm affinity estimate (log intensity, higher = more binding, comparable within an allelic series) in assay [2]; 9.24 upbm affinity estimate (log intensity, higher = more binding, comparable within an allelic series) in assay [3]; 9.31 upbm affinity estimate (log intensity, higher = more binding, comparable within an allelic series) in assay [4]; 9.3 upbm affinity estimate (log intensity, higher = more binding, comparable within an allelic series) in [5]; 9.28 upbm affinity estimate (log intensity, higher = more binding, comparable within an allelic series) in [6].
Turning to TAACTCAA, the binding signal was 10.6 upbm affinity estimate (log intensity, higher = more binding, comparable within an allelic series) in assay [1]; 10.7 upbm affinity estimate (log intensity, higher = more binding, comparable within an allelic series) in assay [2]; 10.1 upbm affinity estimate (log intensity, higher = more binding, comparable within an allelic series) in [4].
For CCTTCCCC, the binding signal in assay [1] is 9.18 upbm affinity estimate (log intensity, higher = more binding, comparable within an allelic series); in assay [2], 9.26 upbm affinity estimate (log intensity, higher = more binding, comparable within an allelic series); in assay [3] it was 9.24 upbm affinity estimate (log intensity, higher = more binding, comparable within an allelic series); in [4] it was 9.11 upbm affinity estimate (log intensity, higher = more binding, comparable within an allelic series); in assay [5], 9.14 upbm affinity estimate (log intensity, higher = more binding, comparable within an allelic series); in assay [6], 9.24 upbm affinity estimate (log intensity, higher = more binding, comparable within an allelic series).
For CGTATTAA, the binding signal in [1] is 11.8 upbm affinity estimate (log intensity, higher = more binding, comparable within an allelic series); in [2], 12.2 upbm affinity estimate (log intensity, higher = more binding, comparable within an allelic series); in [3], 11.5 upbm affinity estimate (log intensity, higher = more binding, comparable within an allelic series); in assay [4] it was 10.5 upbm affinity estimate (log intensity, higher = more binding, comparable within an allelic series); in [5] it was 11 upbm affinity estimate (log intensity, higher = more binding, comparable within an allelic series); in [6] it was 11 upbm affinity estimate (log intensity, higher = more binding, comparable within an allelic series). For the same sequence, the binding signal in assay [7] is 11.2 upbm affinity estimate (log intensity, higher = more binding, comparable within an allelic series).
Turning to ATTACCCG, the binding signal in [1] is 10.6 upbm affinity estimate (log intensity, higher = more binding, comparable within an allelic series); in [2] it was 11 upbm affinity estimate (log intensity, higher = more binding, comparable within an allelic series); in [4], 9.93 upbm affinity estimate (log intensity, higher = more binding, comparable within an allelic series); in [5], 9.92 upbm affinity estimate (log intensity, higher = more binding, comparable within an allelic series); in assay [6], 10.1 upbm affinity estimate (log intensity, higher = more binding, comparable within an allelic series).
On to AGCTGCCG, for which the binding signal was 9.44 upbm affinity estimate (log intensity, higher = more binding, comparable within an allelic series) in assay [1]; 9.42 upbm affinity estimate (log intensity, higher = more binding, comparable within an allelic series) in [2]; 9.33 upbm affinity estimate (log intensity, higher = more binding, comparable within an allelic series) in assay [3]; 9.27 upbm affinity estimate (log intensity, higher = more binding, comparable within an allelic series) in [4]; 9.2 upbm affinity estimate (log intensity, higher = more binding, comparable within an allelic series) in assay [5]; 9.31 upbm affinity estimate (log intensity, higher = more binding, comparable within an allelic series) in assay [6].
As to CGCCCGGC, the binding signal in [1] was 9.26 upbm affinity estimate (log intensity, higher = more binding, comparable within an allelic series); in [2] it was 9.23 upbm affinity estimate (log intensity, higher = more binding, comparable within an allelic series); in assay [3], 9.1 upbm affinity estimate (log intensity, higher = more binding, comparable within an allelic series); in assay [4] it was 8.97 upbm affinity estimate (log intensity, higher = more binding, comparable within an allelic series); in assay [5], 9.01 upbm affinity estimate (log intensity, higher = more binding, comparable within an allelic series); in assay [6], 9.06 upbm affinity estimate (log intensity, higher = more binding, comparable within an allelic series).
As for AGCCTGAG, the binding signal in [8] was 9.28 upbm affinity estimate (log intensity, higher = more binding, comparable within an allelic series); in assay [9] it was 8.98 upbm affinity estimate (log intensity, higher = more binding, comparable within an allelic series); in assay [10] it was 7.3 upbm affinity estimate (log intensity, higher = more binding, comparable within an allelic series); in [11], 10.4 upbm affinity estimate (log intensity, higher = more binding, comparable within an allelic series); in assay [12] it was 6.61 upbm affinity estimate (log intensity, higher = more binding, comparable within an allelic series); in assay [13], 6.62 upbm affinity estimate (log intensity, higher = more binding, comparable within an allelic series). The binding signal in [14] is 6.73 upbm affinity estimate (log intensity, higher = more binding, comparable within an allelic series); in assay [15], 10.5 upbm affinity estimate (log intensity, higher = more binding, comparable within an allelic series); in [16], 9.12 upbm affinity estimate (log intensity, higher = more binding, comparable within an allelic series); in assay [17] it was 7.33 upbm affinity estimate (log intensity, higher = more binding, comparable within an allelic series); in assay [18], 8.88 upbm affinity estimate (log intensity, higher = more binding, comparable within an allelic series).

These data come from publication PMC11006913.
